High-throughput results as filed in PubChem.
AMA1-RON2 inh: AMA1-RON2 (P. falciparum) interaction inhibition; AlphaScreen AMA1-biotinylated RON2 peptide binding; Potency, µM (highest dose often 58.2 µM), for inactives: at the highest dose activity change, negative = inhibition, actives largely listed as inhibitors; 0.2% of 360,000 active;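 note: 0% = vehicle wells and -100% = peptide control; nearly all actives have a fitted effect of over 45% in size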
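AMA1 (3D7) with his tag at 25 nM final met compounds first, then biotinylated RON2 peptide at 25 nM; detection used donor plus acceptor beads, 10 µg/mL apiece, read by AlphaScreen after 30 min at room temperature.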
AmpC inh detg: inhibitors of E. coli AmpC beta-lactamase with detergent. P00811. AmpC hydrolysis of nitrocefin, absorbance 480 nm, 0.01% Triton. Potency, µM (series often up to 114 µM), for the others: at the top dose activity change, negative = inhibition, actives largely listed as inhibitors. 0.041% of 370,000 active. AID 485294;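 note: 0% = no-compound wells and -100% = no-enzyme wells; nearly all actives have a fitted effect of over 25% in size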
Target sequence (P00811 whole entry, looked up): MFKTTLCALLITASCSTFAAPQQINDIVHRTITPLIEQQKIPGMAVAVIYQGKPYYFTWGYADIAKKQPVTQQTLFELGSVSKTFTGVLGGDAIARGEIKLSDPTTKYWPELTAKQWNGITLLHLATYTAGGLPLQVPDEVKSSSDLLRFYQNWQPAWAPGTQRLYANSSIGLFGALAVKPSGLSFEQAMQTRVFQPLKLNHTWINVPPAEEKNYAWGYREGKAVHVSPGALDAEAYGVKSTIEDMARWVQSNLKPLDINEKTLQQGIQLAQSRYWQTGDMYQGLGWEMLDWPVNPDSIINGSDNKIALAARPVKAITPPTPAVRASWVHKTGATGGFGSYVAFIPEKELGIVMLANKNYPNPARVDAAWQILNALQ
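AmpC (5.3 nM in the dispensed reagent) in 20 mM phosphate pH 7.0 with 0.01% (detergent screen) or 0.0001% Triton X-100 was preincubated with compounds for 15 min at room temperature. Nitrocefin was then added from an 800 uM solution, and hydrolysis was followed at 480 nm.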
Giardia FBPA inh-1: inhibitors of Giardia lamblia fructose-1,6-bisphosphate aldolase; purified Giardia FBPA; Potency, µM (highest dose often 59.6 µM), inactives show at the highest dose activity, negative = inhibition, actives largely listed as inhibitors; 0.71% of 290,000 active; AID 2451; note: nearly all actives have a fitted effect of over 55% in size
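40 nM FBPA preincubated 10 min at RT with compound (up to 57.5 uM final), then substrate plus GAPDH/TPI/NAD/arsenate coupling and diaphorase/resazurin added. Fluorescence read after 20 min at RT, 525/598 nm.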
LmPK inh: blocks Leishmania mexicana pyruvate kinase activity; Q27686; purified LmPK, Kinase-Glo ATP luminescence, 1 h; Potency, µM (titrated, usually from 57.5 µM), for the others: at the top dose activity change, negative = inhibition, usual class: inhibitors; 0.37% of 290,000 active
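Kinase-Glo luminescence read after 1 h RT reaction of 0.1 nM LmPK with 0.5 mM PEP and 0.1 mM ADP. Activity scaled between uninhibited and enzyme-free controls.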
AmpC inh no detg: inhibitors of E. coli AmpC beta-lactamase without detergent. P00811. AmpC nitrocefin hydrolysis, absorbance 480 nm, 0.0001% Triton. Potency, µM (doses to about 57.1 µM), for inactives: at the top dose activity change, negative = inhibition, most hits filed as inhibitors. 0.52% of 330,000 active. AID 485341;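 note: plate controls were no compound for no effect and no enzyme for full effect; nearly all actives have a fitted effect of over 20% in size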
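AmpC (5.3 nM in the dispensed reagent) in 20 mM phosphate pH 7.0 with 0.01% (detergent screen) or 0.0001% Triton X-100 was preincubated with compounds for 15 min at room temperature. Nitrocefin was then added from an 800 uM solution, and hydrolysis was followed at 480 nm.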
Giardia growth: blocks growth of Giardia lamblia trophozoites; 5% of 1,500 active; Giardia lamblia trophozoite growth inhibition; shares compounds with Giardia FBPA inh-1; Potency, µM (doses to about 57.5 µM), inactives show at the highest dose activity change, negative = inhibition, most hits filed as inhibitors;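 note: trophozoites exposed to compound for 48 h at 37 °C; nearly all actives have a fitted effect of over 70% in size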
Mammal cell tox: counter-screen for Giardia aldolase inhibitors: mammalian cell toxicity; Potency, µM (titrated, usually from 57.5 µM), for the others: top-dose viability change, negative = toxicity, most hits filed as inhibitors; shares compounds with Giardia FBPA inh-1; mammalian cell viability counter-screen, qHTS; 4% of 1,500 active;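 note: Chinese hamster ovary cells used as mammalian cytotoxicity surrogate; viability measured as cellular ATP by luminescence; compound exposure lasted 48 h before reading; nearly all actives have a fitted effect of over 60% in size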
Giardia FBPA inh-2: confirmation of Giardia fructose-bisphosphate aldolase inhibitors. shares compounds with Giardia FBPA inh-1. purified Giardia aldolase enzyme activity, qHTS. Potency, µM (titrated, usually from 57.5 µM), for the others: at the top dose activity change, negative = inhibition, usual class: inhibitors. 5% of 1,500 active. AID 2787; note: nearly all actives have a fitted effect of over 45% in size
Rabbit aldolase: blocks rabbit muscle aldolase in Giardia aldolase selectivity test; 4% of 1,500 active; AID 2794; Potency, µM (titrated, usually from 57.5 µM), for the others: top-dose activity, negative = inhibition, most hits filed as inhibitors; Rabbit muscle FBPA enzyme inhibition, selectivity counter-screen; shares compounds with Giardia FBPA inh-1; note: nearly all actives have a fitted effect of over 60% in size
GAPDH counter: counter-screen for Giardia aldolase inhibitors: GAPDH coupling enzyme | shares compounds with Giardia FBPA inh-1 | GAPDH coupling enzyme counterscreen, biochemical, qHTS | Potency, µM (series often up to 57.5 µM), without a hit: at the top dose activity change, negative = inhibition, hits mostly inhibitors | 6% of 1,500 active | AID 2795; note: nearly all actives have a fitted effect of over 55% in size
Starred values were filed as active, the others as inactive; [ ] = remark or other dose. Hits are enriched below; roughly 1.3% of the tested compounds scored in any of these assays. Calls come from the whole dose curve; as a rule, active = well fitted curve in the direction sought with a large enough effect; inconclusive = small, poorly fitted or top-dose-only effect, or another doubt; inactive = no such curve, though single readings can be large; an effect the other way counts as inactive or inconclusive. Unless noted, % is set by controls: 0 for no effect and ±100 for the full control effect; potency is the fitted concentration of half-maximal effect.

Results for O=C(CN1CCN(S(=O)(=O)c2ccc(Cl)cc2)CC1)c1ccc(O)c(O)c1 ?
AMA1-RON2 inh: 61%; AmpC inh detg: -4%; LmPK inh: -1%; AmpC inh no detg: -42%

Results for COc1cc(/C=C2\SC(c3ccccc3)=NC2=O)cc(Cl)c1O ?
AMA1-RON2 inh: 3%; AmpC inh detg: 5%; Giardia FBPA inh-1: 5.6µM*; LmPK inh: inconclusive; AmpC inh no detg: -20%; Giardia growth: 54%; Mammal cell tox: 5%; Giardia FBPA inh-2: -26%; Rabbit aldolase: -26%; GAPDH counter: 2%

What do the screens show for `CC(C)c1nn2c(=O)cc(COC(=O)c3cccc(NC(=O)COc4ccc(F)cc4)c3)nc2s1`?
AmpC inh detg: 3%

How did COc1cc(OC)c(OC)cc1CN1CCCC(C(=O)N2CCCC2)C1 (configuration not stated) do in these assays?
AMA1-RON2 inh: -13%; AmpC inh detg: 0%; Giardia FBPA inh-1: 28µM*; LmPK inh: 5%; AmpC inh no detg: -9%; Giardia growth: 26%; Mammal cell tox: 4%; Giardia FBPA inh-2: 2%; Rabbit aldolase: 2%; GAPDH counter: 7%

How did CC1CCN(c2ccc(/C=N\Nc3nncn3N)cc2[N+](=O)[O-])CC1 do in these assays?
AMA1-RON2 inh: 17%; AmpC inh detg: inconclusive; Giardia FBPA inh-1: 11µM*; LmPK inh: 1%; AmpC inh no detg: -28%; Giardia growth: 11µM*; Mammal cell tox: 15%; Giardia FBPA inh-2: inconclusive; Rabbit aldolase: -25%; GAPDH counter: inconclusive

What do the screens show for `Nc1nc2c(s1)CCc1c-2cnn1-c1ccccc1`?
AMA1-RON2 inh: 8%; AmpC inh detg: 89µM*; Giardia FBPA inh-1: 0.4µM*; LmPK inh: 14µM*; AmpC inh no detg: -49%; Giardia growth: inconclusive; Mammal cell tox: inconclusive; Giardia FBPA inh-2: 13µM*; Rabbit aldolase: 14µM*; GAPDH counter: 13µM*

What do the screens show for `CCOC(=O)c1cnc(-c2ccc(C(F)(F)F)cn2)[nH]c1=O`?
AMA1-RON2 inh: 10%; AmpC inh detg: 5%; Giardia FBPA inh-1: 5µM*; LmPK inh: 1%; AmpC inh no detg: -20%; Giardia growth: inconclusive; Mammal cell tox: -7%; Giardia FBPA inh-2: -6%; Rabbit aldolase: -9%; GAPDH counter: -10%

Results for COc1ccc(N(CC(=O)NC2CCCCC2)C(=O)c2ccc(C)s2)c(OC)c1 ?
AMA1-RON2 inh: -7%; AmpC inh detg: -4%; Giardia FBPA inh-1: -2%; LmPK inh: 0%; AmpC inh no detg: 32%

Results for CC1CCCC/C1=N\NC(=S)Nc1cccnc1 (configuration not stated) ?
AMA1-RON2 inh: 13%; AmpC inh detg: -8%; Giardia FBPA inh-1: 18µM*; LmPK inh: 11%; AmpC inh no detg: -34%; Giardia growth: 24%; Mammal cell tox: 0%; Giardia FBPA inh-2: -4%; Rabbit aldolase: 2%; GAPDH counter: 4%

How did Cc1cccc(C)c1C(O)c1ncc(-c2cccc3ccccc23)[nH]1 (configuration not stated) do in these assays?
AMA1-RON2 inh: 4%
